Source: PubChem BioAssay (EPA / NIEHS)
Active and inactive are the calls of the source. How the source made its calls: active means hit-call score of the fitted dose curve at least 0.9, where 1 is the maximum; inactive means score below 0.9.

Experiment: ATG_SREBP_CIS: Attagene CIS-FACTORIAL HepG2 Assay for human Sterol Regulatory Element Binding (SREBP) (AID 2282962)
Conditions: HepG2 Attagene cis-factorial SREBP reporter, mRNA; actives raise or lower the signal
How it was run: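 Endogenous factor activity is measured in HepG2 through multiplexed reporter units under cis-element control. Following a 24 h incubation, reporter transcripts are reverse-transcribed, PCR-amplified and sized by capillary electrophoresis; activity is fitted in both directions relative to DMSO.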

| SMILES | outcome | AC50 |
| --- | --- | --- |
| Nc1ccc(S(=O)(=O)Nc2nccs2)cc1 | inactive |  |
| C=C(C)C(=O)OCC(F)(F)C(F)(F)C(F)(F)F | inactive |  |
| O=P(O)(O)OCCC(F)(F)C(F)(F)C(F)(F)C(F)(F)C(F)(F)C(F)(F)F | inactive |  |
| CC(=O)Nc1ccc(N=Nc2cc(C)ccc2O)cc1 | inactive |  |
| FC(F)(F)C(F)(F)C(F)(F)C(F)(F)CCI | inactive |  |
| CCc1c(Br)c(Br)c(Br)c(Br)c1Br | inactive |  |
| CC(C)(C)c1ccc(OC2CCCCC2O)cc1 (stereo not given) |  | 26.5 µM (active) |
| CC(C)OC(=O)c1ccccc1C(=O)OC(C)C | inactive |  |
| OC[C@@H](O)[C@@H](O)[C@H](O)[C@@H](O)CO | inactive |  |
| CN(C)Cc1ccccc1O | inactive |  |
| CCc1ccc(C(c2ccc(CC)cc2)C(Cl)Cl)cc1 | inactive |  |
| CC(C)c1ccccc1N | inactive |  |
| C1COCCN1 | inactive |  |
| COC(=O)CCC(F)(F)C(F)(F)C(F)(F)C(F)(F)F | inactive |  |
| C=CC(=O)OCC(F)(F)C(F)(F)C(F)(F)C(F)(F)C(F)(F)C(F)(F)C(F)(F)F | inactive |  |
| O=S(=O)(O)c1ccc2ccccc2c1 | inactive |  |
| CCCCC(CC)COP(=O)(O)OCC(CC)CCCC (stereo not given) | inactive |  |
| COC(=O)C1CCC(C(=O)OC)CC1 (stereo not given) | inactive |  |

| SMILES | outcome | AC50 |
| --- | --- | --- |
| Nc1cc(Cl)c(N)c(Cl)c1 | inactive |  |
| O=C(O)C(F)(F)C(F)(F)OC(F)(F)F | inactive |  |
| CC(C)=CCCC(C)CCOC(=O)C(C)C (stereo not given) | inactive |  |
| N=C(N)C(F)(F)C(F)(F)C(F)(F)C(F)(F)C(F)(F)C(F)(F)C(F)(F)F | inactive |  |
| O=C(Cl)C(F)(F)C(F)(F)C(F)(F)C(F)(F)C(F)(F)C(F)(F)C(F)(F)C(F)(F)F | inactive |  |
| C=CC(F)(F)C(F)(F)C(F)(F)C(F)(F)C(F)(F)C(F)(F)C(F)(F)C(F)(F)F | inactive |  |
| CS(C)(=O)=O | inactive |  |
| O=C(O)C(F)(F)C(F)(F)C(F)(F)C(F)(F)C(F)(F)C(F)(F)C(F)(F)C(F)(F)C(F)(F)C(F)(F)C(F)(F)C(F)(F)F | inactive |  |
| O=C(O)C(F)(F)C(F)(F)C(F)(F)C(F)(F)F | inactive |  |
| Cc1ccc(S(=O)(=O)OCC(F)(F)C(F)(F)C(F)(F)C(F)(F)C(F)(F)C(F)F)cc1 | inactive |  |
| Cc1ccc(S(=O)(=O)NCl)cc1 | inactive |  |
| C=C(C)C(=O)OCC(F)(F)C(F)(F)C(F)(F)C(F)(F)C(F)(F)C(F)(F)C(F)(F)F | inactive |  |
| FC(F)(F)C(F)(F)C(F)(F)C(F)(F)C(F)(F)C(F)(F)CCS | inactive |  |
| CCCCCC=O | inactive |  |
| CCCCCCCCC(F)(F)C(F)(F)C(F)(F)C(F)(F)C(F)(F)C(F)(F)F | inactive |  |
| Cc1cc(C)cc(O)c1 | inactive |  |
| O=S(=O)(OCCOC(F)(F)F)C(F)(F)F | inactive |  |
